Out of some 360,000 compounds screened, about 2,400 (0.67%) were called active.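 The calls were made as follows: active = compounds whose normalised, plate-corrected inhibition of enzyme fluorescence in the single-dose primary screen is 50% or more; inactive = the rest.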 The full list was thinned out, with actives kept by preference.
Target: Fatty acid synthase (Homo sapiens) (UniProt P49327)
Test: inhibition of human FAS-TE enzyme activity – biochemical, fluorescence intensity, uHTS, primary screen (AID 602261);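 also: 0% = DMSO with enzyme and 100% = substrate without enzyme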
Details: recombinant FAS-TE, OMFH fluorogenic substrate, fluorescence endpoint; at 15 µM; stronger effect = higher value

Chain of Fatty acid synthase (Homo sapiens) (P49327 whole entry, looked up): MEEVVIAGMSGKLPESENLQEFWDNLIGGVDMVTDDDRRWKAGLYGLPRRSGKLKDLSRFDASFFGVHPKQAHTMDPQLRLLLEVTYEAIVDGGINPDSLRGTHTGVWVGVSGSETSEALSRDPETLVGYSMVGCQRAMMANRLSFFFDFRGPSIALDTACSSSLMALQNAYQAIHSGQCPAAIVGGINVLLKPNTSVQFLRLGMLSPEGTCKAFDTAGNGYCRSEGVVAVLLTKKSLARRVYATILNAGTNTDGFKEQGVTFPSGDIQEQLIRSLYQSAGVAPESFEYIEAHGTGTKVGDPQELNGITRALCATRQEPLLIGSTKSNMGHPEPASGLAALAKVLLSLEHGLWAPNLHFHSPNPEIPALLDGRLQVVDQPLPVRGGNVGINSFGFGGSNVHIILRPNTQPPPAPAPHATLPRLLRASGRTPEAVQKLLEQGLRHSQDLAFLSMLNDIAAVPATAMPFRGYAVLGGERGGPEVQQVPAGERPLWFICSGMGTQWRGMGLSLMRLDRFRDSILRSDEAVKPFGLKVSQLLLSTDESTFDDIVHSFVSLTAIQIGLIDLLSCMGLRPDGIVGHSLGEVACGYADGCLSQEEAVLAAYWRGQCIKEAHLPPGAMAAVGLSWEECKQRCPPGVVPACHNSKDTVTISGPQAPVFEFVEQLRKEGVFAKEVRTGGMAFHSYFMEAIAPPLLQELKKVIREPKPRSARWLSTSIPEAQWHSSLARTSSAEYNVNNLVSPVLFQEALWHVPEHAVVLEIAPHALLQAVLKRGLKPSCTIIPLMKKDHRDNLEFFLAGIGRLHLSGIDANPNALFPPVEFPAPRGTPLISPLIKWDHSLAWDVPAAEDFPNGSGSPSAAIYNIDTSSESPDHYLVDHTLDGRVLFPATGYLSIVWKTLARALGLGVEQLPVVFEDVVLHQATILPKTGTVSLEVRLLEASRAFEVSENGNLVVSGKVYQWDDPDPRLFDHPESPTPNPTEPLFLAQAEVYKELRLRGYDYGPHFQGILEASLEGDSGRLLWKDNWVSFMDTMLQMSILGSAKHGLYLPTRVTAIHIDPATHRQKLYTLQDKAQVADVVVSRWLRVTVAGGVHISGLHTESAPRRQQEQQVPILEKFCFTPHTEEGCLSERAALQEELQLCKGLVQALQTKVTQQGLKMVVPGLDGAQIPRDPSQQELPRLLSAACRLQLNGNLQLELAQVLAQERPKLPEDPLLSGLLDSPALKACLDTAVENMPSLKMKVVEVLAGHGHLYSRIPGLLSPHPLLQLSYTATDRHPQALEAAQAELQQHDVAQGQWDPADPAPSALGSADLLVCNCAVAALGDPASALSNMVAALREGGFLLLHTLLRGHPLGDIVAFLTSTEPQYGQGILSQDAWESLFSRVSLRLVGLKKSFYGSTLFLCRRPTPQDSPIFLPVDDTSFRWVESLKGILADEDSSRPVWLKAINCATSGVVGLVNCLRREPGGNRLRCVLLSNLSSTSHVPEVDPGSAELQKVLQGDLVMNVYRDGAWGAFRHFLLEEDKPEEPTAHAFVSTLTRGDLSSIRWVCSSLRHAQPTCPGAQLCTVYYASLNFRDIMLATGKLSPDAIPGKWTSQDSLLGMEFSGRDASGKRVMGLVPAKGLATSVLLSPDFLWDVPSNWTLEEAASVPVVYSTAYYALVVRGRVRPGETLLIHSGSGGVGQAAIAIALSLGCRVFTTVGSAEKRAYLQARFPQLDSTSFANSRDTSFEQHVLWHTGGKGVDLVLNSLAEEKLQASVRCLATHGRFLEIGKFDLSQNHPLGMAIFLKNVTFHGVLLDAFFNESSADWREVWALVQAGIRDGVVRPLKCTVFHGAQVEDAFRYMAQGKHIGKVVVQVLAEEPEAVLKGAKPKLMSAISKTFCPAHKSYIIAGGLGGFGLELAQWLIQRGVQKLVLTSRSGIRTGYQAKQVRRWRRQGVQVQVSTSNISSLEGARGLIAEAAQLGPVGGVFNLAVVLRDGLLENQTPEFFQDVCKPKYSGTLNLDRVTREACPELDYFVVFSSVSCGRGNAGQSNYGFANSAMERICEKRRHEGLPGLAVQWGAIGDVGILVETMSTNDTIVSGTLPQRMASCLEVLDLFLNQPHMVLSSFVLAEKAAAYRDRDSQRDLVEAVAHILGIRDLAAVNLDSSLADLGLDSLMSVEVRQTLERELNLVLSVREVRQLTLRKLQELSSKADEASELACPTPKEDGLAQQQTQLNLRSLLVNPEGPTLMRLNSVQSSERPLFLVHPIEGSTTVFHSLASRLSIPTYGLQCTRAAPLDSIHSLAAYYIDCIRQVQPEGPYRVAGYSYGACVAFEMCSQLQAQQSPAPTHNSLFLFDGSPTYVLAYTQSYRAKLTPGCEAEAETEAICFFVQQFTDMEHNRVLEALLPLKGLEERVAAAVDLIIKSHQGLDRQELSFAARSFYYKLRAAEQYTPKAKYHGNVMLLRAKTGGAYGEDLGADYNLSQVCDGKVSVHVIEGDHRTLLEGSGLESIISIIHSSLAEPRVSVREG

SMILES | inhibition
Cn1ncc2c(NNC(=O)Cc3cccc4ccccc34)ncnc21 | -10.1% (inactive)
O=C(CCC1CCCCC1)Nc1cc(C(F)(F)F)ccc1N1CCOCC1 | 34.3% (inactive)
O=C(Nc1ccccc1)c1ccc2nsnc2c1 | -6.4% (inactive)
Cc1ccc(C)c(NC(=O)CSc2nc3c(oc4ccccc43)c(=O)n2-c2ccccc2)c1 | 62.3% (active)
O=C(Nc1ccc(C2CC2(Cl)Cl)cc1)c1cccc([N+](=O)[O-])c1 (stereo not given) | 90.9% (active)
O=C(NCCN1CCOC1=O)C1CCC(=O)N(CCc2ccc(Cl)cc2)C1 (stereo not given) | 0.7% (inactive)
O=C(NC(C(=O)NCCN1CCOCC1)C12CC3CC(CC(C3)C1)C2)C1CCCCC1 (stereo not given) | -6.3% (inactive)
CCOC(=O)C1=C(N)N(c2ccc(C)cc2)C2=C(C(=O)CCC2)C1c1cccs1 (stereo not given) | 20.7% (inactive)
COc1ccc(-c2csc3nc(-c4ccccc4F)oc(=O)c23)cc1OC | 65.3% (active)
Cc1ccc(C(=O)N/C(=C\c2cn(C)c3ccccc23)C(=O)N2CCN(C)CC2)cc1 | -5% (inactive)
Cc1nn(Cc2ccc(F)cc2)c(C)c1NC(=O)c1noc2c1CCc1ccccc1-2 | 17.6% (inactive)
CCN(CC)C(CNC(=O)CSc1nnnn1-c1cccc(F)c1)c1ccco1 (stereo not given) | -1.2% (inactive)
CC[C@]12c3[nH]c4ccc(OC)cc4c3CCN1C(=O)C(CC(=O)NCc1ccco1)C[C@@H]2C(=O)N1CCN(C(=O)C2CC2)CC1 (stereo not given in full) | -7.3% (inactive)
O=C(O)c1ccc(COc2c(F)c(F)cc(F)c2F)o1 | -6.9% (inactive)
CCOC(=O)c1ccc(NC(=O)c2nc[nH]c2C(=O)N[C@@H](CCCCNC(=O)OC(C)(C)C)C(=O)OC(C)(C)C)cc1 | 85.2% (active)
Fc1ccc(-n2c(Cc3ccccc3)nnc2SCc2nc(-c3ccc(Cl)cc3)no2)cc1 | 52.6% (active)
CCCCN(CC(=O)Nc1cccc(S(=O)(=O)N2CCCC2)c1)Cc1nc2ccccc2c(=O)[nH]1 | 8.2% (inactive)
COc1ccc(NC2=CC(=S)NC(C)(C)C2)cc1 | -11% (inactive)
COc1ccc(CNC(=O)C[C@H]2C[C@H](C(=O)N3CCOCC3)[C@@]3(CCC4CCCC4)c4[nH]c5ccc(Cl)cc5c4CCN3C2=O)cc1OC | 89% (active)
COc1ccc(S(=O)(=O)Nc2ccc(F)cc2)c(C)c1C | 1.1% (inactive)
COc1ccc(NC(=O)CN2C(=O)CSc3ccc(S(=O)(=O)N4CCC(C)CC4)cc32)cc1 | 42.2% (inactive)
COc1ccc(NS(=O)(=O)c2cc(NC(=O)C3CCCCC3)ccc2N2CCOCC2)cc1 | 10.3% (inactive)
Cc1cccc(NC(=O)c2cc([N+](=O)[O-])ccc2N2CCN(C)CC2)c1 | 56.8% (active)
Nc1c(C(=O)O)cnn1-c1ccccc1 | -1.5% (inactive)
O=c1ccc2c(-c3ccccc3S(=O)(=O)O)c3ccc(O)c(O)c3oc-2c1O | 54.8% (active)
CCN(C(=O)CSc1ncnc2c1cnn2-c1ccccc1)C1CCS(=O)(=O)C1 (stereo not given) | 57.4% (active)
CCOCCCN(C)C1CCN(C(=O)c2oc3ccccc3c2NC(=O)COc2cccc(C)c2)CC1 | 1.2% (inactive)
CCOc1ccc(CCNC(=O)COC(=O)c2ccc(F)c(S(=O)(=O)N3CCOCC3)c2)cc1OCC | -4.3% (inactive)

SMILES | inhibition
CC(C)C(=O)Nc1cccc(NC(=O)c2ccc([N+](=O)[O-])cc2Cl)c1 | -13.2% (inactive)
C#CCN(C[C@@H]1[C@@H](OC(=O)NC2CC2)[C@@H](OC(=O)NC2CC2)Cn2c(=O)ccc(=O)n21)S(=O)(=O)c1ccc(C)cc1 | -8% (inactive)
O=C(c1[nH]ncc1-c1ccc(Cl)cc1)C1CO1 (stereo not given) | -22% (inactive)
NC(=O)COC(=O)c1sc2cc(F)ccc2c1Cl | 5% (inactive)
CC(OC(=O)CNC(=O)c1cccc(F)c1)C(=O)NC1CCCCC1C (stereo not given) | -5.6% (inactive)
CCCn1c(SCC(=O)Nc2ccc(C)c(S(=O)(=O)N3CCOCC3)c2)n[nH]c1=O | -3.3% (inactive)
COc1ccc(Br)cc1CN(C)CC(=O)Nc1cc([N+](=O)[O-])ccc1OC | 42.3% (inactive)
CCc1ccc(C(=O)OCC(=O)Nc2cccc(S(=O)(=O)NC3=NCCCCC3)c2)cc1 | 1.8% (inactive)
Cn1c(=O)[nH]c(=O)c2c1nc(NCCCn1ccnc1)n2Cc1cccc(Br)c1 | -2.6% (inactive)
CC(C)c1ccc(C(=O)OC2CCOC2=O)cc1 (stereo not given) | -2.3% (inactive)
Oc1c(Br)cc(/C=N/NC(=S)NCC2CCCO2)cc1Br (stereo not given) | -3.3% (inactive)
FC(F)(F)c1cccc(-c2cc3ccccc3nc2N2CCCC2)c1 | 18.4% (inactive)
Cc1ccc(N2C(=O)C3C(c4ccccc4)(C2=O)C3(c2ccccc2)c2ccccc2)cc1 (stereo not given) | 80.8% (active)
Cc1cc(S(=O)(=O)N2CCOCC2)ccc1OCC(=O)N1CCOCC1 | -2.5% (inactive)
CC1=C(C)CC2C(=O)N(c3cccc4ccccc34)C(=O)C2C1 (stereo not given) | 7.3% (inactive)
COc1ccccc1C(=O)N(C1=NC(C)CS1)c1ccc(Cl)cc1 (stereo not given) | 6.9% (inactive)
COc1ccccc1CNS(=O)(=O)CC12CCC(CC1=O)C2(C)C (stereo not given) | 2.9% (inactive)
Cc1ccc(S(=O)(=O)/N=C(/NC(=S)Nc2c(C)n(C)n(-c3ccccc3)c2=O)c2ccccc2)cc1 | -4.4% (inactive)
CN(C(=O)c1ccc(NC(=O)Cc2cccc(NC(=O)C3CCN(C(=O)c4ccccc4)CC3)c2)cc1)C1CC1 | -9.5% (inactive)
COc1cc(/C=C(/NC(=O)c2ccccc2)C(=O)Nc2cccc(O)c2)c([N+](=O)[O-])cc1OC | -3.8% (inactive)
COc1ccccc1C(=O)OCC(=O)Nc1cccc(S(=O)(=O)NC2=NCCCCC2)c1 | -6.9% (inactive)
Cc1ccc2c(c1)NC(=O)[C@@]1(C)[C@@H](c3ccccc3)[C@H]3COc4ccc(Cl)cc4[C@@H]3N1C2=O | 15.6% (inactive)
Cc1cccc(CN2CCN(Cc3cnn(-c4ccccc4F)c3)CC2CCO)n1 (stereo not given) | -8% (inactive)
C=CCSc1nsc(NC(=O)Nc2cccc(C(C)=O)c2)n1 | 3.9% (inactive)
COc1ccc(-c2cc(NC=O)c3ncc(-c4ccccc4)n3c2)cc1OC | 28.3% (inactive)
CC(=O)c1nn(-c2cccc(Br)c2)cc1C(=O)c1cccc2ccccc12 | 27.7% (inactive)
O=C(Cc1ccc(Cl)c(Cl)c1)Nc1ccc(SC(F)F)cc1 | 66.1% (active)
